From PubChem BioAssay AID1159580 (chemical genetic matrix, 2015)
About 2,000 (36%) of roughly 5,500 compounds were called active. Roughly 18% stayed inconclusive and do not appear here. Rule as the data show it: active = normalized growth mostly below about 0.91 (no sharp cut-off); inconclusive = no clear call, values can overlap the other calls; inactive = mostly above about 0.92. The list shows a part of the results.

Assay: chemical genetic growth profiling, strain panel (AID 1159580);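 also: tested at 20 µM; growth read once vehicle control cultures reached saturation at 30 °C; 1 = growth at the plate median or of vehicle wells; lower values mean less growth of the strain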
Conditions: growth OD
[1] = S. cerevisiae deletion strains, locus YHR030C, strain SLT2, active compounds read low

Measured: normalized growth

CC(=O)Nc1ccc(S(=O)(=O)NC2Cc3ccccc3C2)cc1
inactive: S. cerevisiae deletion strains, locus YAL013W, strain DEP1, active compounds read low 1.01 | S. cerevisiae deletion strains, locus YBR229C, strain ROT2, active compounds read low 1.01 | S. cerevisiae deletion strains, locus YDL101C, strain DUN1, active compounds read low 0.98 | S. cerevisiae deletion strains, locus YDR150W, strain NUM1, active compounds read low 0.949 | S. cerevisiae deletion strains, locus YEL061C, strain CIN8, active compounds read low 1.01 | S. cerevisiae deletion strains, locus YGR078C, strain PAC10, active compounds read low 1 | [1] 1.06 | S. cerevisiae deletion strains, locus YHR087W, strain rtc3, active compounds read low 1 | S. cerevisiae deletion strains, locus YJR043C, strain POL32, active compounds read low 1 | S. cerevisiae deletion strains, locus YJR075W, strain HOC1, active compounds read low 0.996 | S. cerevisiae deletion strains, locus YKL190W, strain CNB1, active compounds read low 1.01 | S. cerevisiae deletion strains, locus YLR039C, strain RIC1, active compounds read low 1.04 | S. cerevisiae deletion strains, locus YLR058C, strain SHM2 (second series), active compounds read low 1.01 | S. cerevisiae deletion strains, locus YLR085C, strain ARP6, active compounds read low 1.05 | S. cerevisiae deletion strains, locus YLR262C, strain YPT6, active compounds read low 1.03 | S. cerevisiae deletion strains, locus YML094W, strain GIM5, active compounds read low 1.02 | S. cerevisiae deletion strains, locus YMR219W, strain ESC1, active compounds read low 1.01 | S. cerevisiae deletion strains, locus YMR263W, strain SAP30, active compounds read low 0.994 | S. cerevisiae deletion strains, locus YNL153C, strain GIM3, active compounds read low 1.02 | S. cerevisiae deletion strains, locus YNL298W, strain CLA4 (second series), active compounds read low 1.04 | S. cerevisiae deletion strains, locus YNL322C, strain KRE1, active compounds read low 1.01 | S. cerevisiae deletion strains, locus YNR030W, strain Alg12, active compounds read low 1.03 | S. cerevisiae deletion strains, locus YOL006C, strain TOP1, active compounds read low 1.08 | S. cerevisiae deletion strains, locus YPL055C, strain LGE1, active compounds read low 0.966 | S. cerevisiae deletion strains, locus YPL241C, strain CIN2, active compounds read low 1.02 | S. cerevisiae deletion strains, locus YPR135W, strain CTF4, active compounds read low 1.02 | S. cerevisiae strains, strain wild type, active compounds read low 1.01

CCSCCC(N)C(=O)O (stereo not given)
inactive: [1] 1.06 | S. cerevisiae deletion strains, locus YHR079C, strain IRE1, active compounds read low 1.05 | S. cerevisiae deletion strains, locus YJL095W, strain BCK1, active compounds read low 1.04 | S. cerevisiae deletion strains, locus YJR066W, strain TOR1, active compounds read low 1.01 | S. cerevisiae deletion strains, locus YLR113W, strain HOG1, active compounds read low 1.04 | S. cerevisiae deletion strains, locus YNL183C, strain NPR1, active compounds read low 1.02 | S. cerevisiae deletion strains, locus YOR231W, strain MKK1, active compounds read low 1.03 | S. cerevisiae deletion strains, locus YPL256C, strain CLN2, active compounds read low 1.05
